The record followed here is PubChem BioAssay AID1508600 (Functional Genomics Laboratory (NCATS/FGL), 2020).

Among all 53,000 sequences or so, about 3,700 (7%) were called active. This is one part of a sample in which actives are shown more often than they occur. Values without a mark were called inactive.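 The calls were made as follows: active = gene knockdowns whose robust z-score for IL-1 alpha signal is at least 2 or at most -2, so actives lie on both sides; inactive = the rest.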

This assay can be described thus: Components of the Cytosolic LPS Sensing Pathway: Gene Identification via Genome-wide siRNA Screen.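 Also: robust z of the log signal after scaling to non-targeting control siRNA wells of the plate.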 To be noted: RAW264.7 macrophages, IL-1a HTRF, actives lie on both sides, screened at 100 nM (by protocol), cells primed 5 h with Pam3CSK4 first. In a few lines: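 RAW264.7 mouse macrophages reverse-transfected with single siRNAs (100 nM final) for 48h, primed with Pam3CSK4 for 5 hours, then transfected with LipidA for 24 hour. Supernatant IL-1a read by HTRF; values normalized to negative-control median, log-transformed robust z-scores.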
A general note: In TR-FRET formats the signal depends on donor and acceptor labels being close together.
In the case of GGUGUAACUCCUUCAUUGATT against Ripor2, the z-score was -3.12 (active).

For the sequence GGUGGACCUGAAACGUAGCTT against Inhbb, the z-score is 0.878. For CCCAAGUGGUAAGAUUGGUTT against Rps3 the value was 0.123; for GGACAUCCAACCGUACAUGTT against Ccnd2, 0.247.

As to GGAUCCAAGGCAAAGAUGUTT against Fto, the z-score is 1.73.

As to CCAUGACACUCAUUCCCAGTT against Tbc1d7, the z-score was -2.64 (active).

CCACAGGUUACAACAUAAATT against Pign: the z-score was -1.45. Next, GGCAAUAACAUUGCCUCGGTT against Igf1r: 0.632; GCUUCGAGAACUUUCUCCCTT against Nrtn: 0.818; GCAAAAGGAAACGAUCUCATT against Fbxo43: -0.302. For GGCAGAAGAGUGGUACUUUTT against Fyn the value was -1.63. Regarding GGACCUGAACGAUCUCGUUTT against Cyp4a12a, the z-score was 1.65. For GGAUUCCUCUAACACAUUUTT against Keg1 the value was 2.07 (active). For the sequence GGCUGUGGAAUGACACCAATT against Sars2, the z-score is -1.01. For GGACUCCUACAUGAUUGCUTT against Slc52a2, the z-score is -0.362. Next, GCGCAAGCCGUAUUCGAAGTT against Hoxc12: 2.95 (active); CGCAGAUCAAUUUUCAUAGTT against Kif2a: 0.471. For “GGAACACAACUUCCUGUUCTT against Map11” the value was 1.05; for GGUCAUACAUGUGAAGACATT against Tsr2, 2.01 (active); for CCUACUCUCUAGAAAAGGATT against Olfr1006, -1.76.

Regarding CCUGGAAUGUAUUUGUUAUTT against Nkain2, the z-score is 0.0256.

On to GGAAAAGCAUCAAUUGAUGTT against Abca8b, for which the z-score was -1.02. For CCUCAGAAAAAGCCUAUAGTT against Kcnj3 the value was -2.13 (active); for GGAAGAACUUGACCCAGAGTT against Pex16, 1.31; for GGCAGAGUAUGAGUUUGACTT against Camk1, 0.699. Next, GGUGUACCUUGGGACUUACTT against Prpf18: -2.84 (active); CCAAGUCUUGUAGUGGAGUTT against Vdac3: -0.269; GCUCACUAACUUUUACAAGTT against Fam166c: 0.419. As to GGGCUUUAGCCUGAGCGAUTT against Gpc1, the z-score is -0.916. Next, GGAACUGGACAAGGACGAUTT against Arhgdia: 1.17; “GGCUAUUGCUGACCUCAGATT against Pidd1”: -2.73 (active); GGCUGGCUUUGAACUCAAUTT against Zfp36: -1.28.

Consider GCUGAACCAAACCCAAAUGTT against Snph, for which the z-score was 0.00664. For GGAUGAGUACACUGAAAGCTT against Nvl the value was 0.544; for GCCACUGUGUGGAAUAAAUTT against Cblif, 0.727. For “GGAGAUUGAGAACACAAGCTT against Hipk2” the value was 2.37 (active); for GGAUCAUGAGAAUAUCAUCTT against P4hb, 0.816; for GCGAUGAUGAAAGCUCAGUTT against Atad1, -2.36 (active). For CCUCGAGUGGUUGGAUAAGTT against Vps25 the value was -2 (active). Take GGGUUUUUGAUGAUGAUUCTT against Htatsf1: the z-score was -0.66. Consider GGAGGAGGAGCUGAAGAAATT against Atp12a, for which the z-score was -0.679.

Consider GGCCCAAGGAUCAAUUUAUTT against Zup1, for which the z-score is 0.914. Next, GGUUUGCCUAUUUUUUCUUTT against Trmt10c: 1.9; GGACACAGACAAUGAAAUGTT against Fetub: -2.35 (active). Take GGAUACCAUUGUGGUCGCATT against Hck: the z-score was -0.406. In the case of GGUAGUAGGAGUUUCCUACTT against 4933414I15Rik, the z-score was 1.44.

Turning to CGUGGACUUAAUAUUUCAGTT against Btbd7, the z-score was 0.685.

For the sequence GGAACUGGAAAACUUCAAATT against Mrvi1, the z-score is 1.04.

In the case of GGGUACAGACGAUGUUUGATT against Unc45b, the z-score was 0.347.

For the sequence CGUGGACUUUAAGGAGCUGTT against Gdf7, the z-score was -0.299.

Regarding GGACCAAUGUUUUCUUCCUTT against Gngt2, the z-score is 0.773. For GGGAAAGAGAAAUUUAAAGTT against Kcne4 the value was 1.3. Next, GCAGUCCUCGUCCUCAAAGTT against Btbd10: 2.16 (active); GGUUUUAAUUGUUCAGACGTT against Lrrtm3: 0.35. For GGCUGAAUCGGCAUUUCCATT against Klhdc3 the value was -0.184; for GGCUAUGCAAGUGGAGAGCTT against Nfat5, -0.311. GGGAGACGGCGAGGUUUUATT against Arl6ip4: the z-score is 2.89 (active). For CGACUGGGUCUUAUGUUUATT against Tas2r121 the value was -0.105; for GCCAUGAAGCUAAAUAAUCTT against Optn, -1.31; for GCCGUGGAUCGAAUAAUUCTT against Coq7, -1.03. For CCUACCAAAACGACUAUAUTT against Pnma3 the value was -1.29. Regarding GGACGACUGGAAGUUUUCUTT against 5830411N06Rik, the z-score was 3.95 (active). Next, GGAAAAGCCUACUUCAAAATT against Efcab7: 0.9; CCCACCAGAUUUCUACACCTT against Vsig2: -2. For GGAUUCAGGGAACAGCAAUTT against Ntrk3 the value was -3.08 (active); for CGAGGGAUAAGAGUCUACGTT against Ubxn11, 1.45. For GGACACUGCAAAAGAGGAGTT against Defa4 the value was 1.37. Consider GGCCUUAGGAAUCAAGUUGTT against 9530053A07Rik, for which the z-score was 1.24. For GGCAGUAUCAAAGAAAUUGTT against Rps6ka3 the value was 3.43 (active); for GUUUUAGGCAACCUUGGGUTT against Olfr1038-ps, -0.14; for CGACUAUUUGGGUGGCAAGTT against Scin, -0.103.

As to GGUGGUUACCAUAGCUGGUTT against Arid2, the z-score is 1.67. On to CGACAAGGGUUUUUAUUCUTT against Smcr8, for which the z-score was -0.414. For GGAAAGAGGGAAACUAAUUTT against Abhd17a the value was -0.694; for GGAUCUGACAGCUCAUUUUTT against Casp7, 1.01. On to CCCUGAAACCUCGGUGUUUTT against Vmac, for which the z-score was 1.34. For GCUAUGACUCCAACAUGCGTT against Jaml the value was 0.0115; for GGCUCAAGGUUUUCUCUACTT against Olfr710, -0.0341. For GGGAAUUUUUGUGGGUGAATT against Bbs2 the value was -0.541; for GCAUGUUUUACAGUGUUCATT against Rxfp1, 2.7 (active); for GCAACAUCCAGGCUUGCCUTT against Tmem107, -0.874. Next, GGGUUCUUUUAGGUUGUCATT against Ccdc85a: -0.123; GGAAAGCAGGACAAAAGGCTT against Mettl18: 0.346.

In the case of GGGCUGUAUUUCUUUACCCTT against Mrgprb2, the z-score is 0.508. Next, GGCUUCAUGCCUUAUCCACTT against Fam166a: -0.314. As for GGAUGGUCGAAACAAUAACTT against Stk32b, the z-score is 2.16 (active). For GGCAAUAUUUCAGAACCUGTT against Tfb2m the value was 0.44; for GGUUAUCAAAGCUAAGAAUTT against Ifi209, -0.0859.

Regarding CCCUGAACAGGUCAUCUGUTT against Ctps2, the z-score is 0.822. Take GGACUAGCAAGCUCUUCAGTT against Fancd2: the z-score was -0.578. Next, GCCUCGAUUGGCCACAUUUTT against Atp5l: 4.61 (active); CCACCGAAAUCCUUAUUUUTT against Ppargc1a: 0.522; GGAGCAUCAUUUUAACACUTT against Tubd1: 0.925. For CCAACACUAUUACUGUAAATT against Arg2 the value was 0.159; for GGUCACCACACGAUCUACATT against Slc4a4, 3.14 (active); for GGACAGCAUGAUCCUACAATT against Smr2, -0.962. Consider “GAUGUGUUAACUACACCGATT against Pyy”, for which the z-score was 0.983.

Take GCUUGGUAGAGAUGUUAAATT against Ryr3: the z-score is -0.119. GGCAGAAAAUUGUUCUUAUTT against Cpt1a: the z-score was -1.49. Next, GGCGGUUAGACAUUAUGGATT against Plac9a: 1.25; GGCCAACCUGUUCAUCAGCTT against Bdkrb1: -0.0817; GCCUCAUUUGCUUCACUGUTT against Cd163l1: 0.148. CGUUGUGAGGUUAUACGACTT against Tbc1d20: the z-score is -0.862.

For AGACUGGGUUGUGAAGAUATT against 4930563M21Rik, the z-score is -1.68. Consider GGGUUCAAAACUAUGGAUATT against Stk26, for which the z-score is 0.575.

Turning to CCAGAAACGAUGCAUUCAUTT against Olfr124, the z-score is 2 (active). Next, GGAACUUUAUGUGGAAAGATT against Vmn1r235: -0.449.
